The text below walks through data of PubChem BioAssay (NCATS).

Where “and” joins values, the source holds several entries; their conditions need not be identical. Identical values can stand only once. Inconclusive results are not listed. Where a call stands in place of a potency, no number is given. Some structures have more than one record in an assay (separate samples or runs), and their calls can disagree. Calls of active or inactive are those of the source. Unless noted, calls follow the shape of the dose curve; as a rule, active = well fitted curve in the direction sought with a large enough effect; inconclusive = small, poorly fitted or top-dose-only effect, or another doubt; inactive = no such curve, though single readings can be large; an effect the other way counts as inactive or inconclusive. Starred links: 1 amine or outer side, 2 acyl side, 3 side chain; linkers in the order of their positions; H or OH if unused. Positions of bridges follow the written chain, without caps; N, C: chain ends. Non-standard residues stand in square brackets, D forms with d. Residues, ends and D or L forms follow the SMILES beside them. ξ: configuration not given here. *: point of attachment. ΔAla(3-NHCONH2) = NC(=O)NC=C(N)C(=O)O; X1 = NC1=NCCC(C(N[*:1])C(=O)[*:2])N1; ξβ3hOrn = NCCCC(N)CC(=O)*; Dap = NC[CH](N)C(=O)O

A short description of assay [1]: P-glycoprotein substrates identified in KB-8-5-11 adenocarcinoma cell line, qHTS therapeutic library screen (AID 1346987). Also: nearly all actives have a fitted effect of over 65% in size. Also: potency is read from the fitted curve at half-maximal effect. The settings on record: KB-8-5-11 (P-gp overexpressing) viability, CellTiter-Glo, 72 h; series mostly up to 44.5 µM. The procedure, abridged: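 Steps: plate 500 KB-8-5-11 cells/well in DMEM + 10% FCS (colchicine removed); pin compounds in dose-response; incubate 72 h, 37 degree C, 5% CO2; add CellTiter-Glo, 5 min; read luminescence.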
(qHTS replaces the single test concentration by a dilution series.)

Assay [2] in a line: NS1 protein of Zika virus - qHTS assay to identify small molecule inhibitors in human HEK 293 cells (AID 1347053). Also: nearly all actives have a fitted effect of over 55% in size. The note with it: HEK293 ZIKV MR766 infection, NS1 TR-FRET, 24 h; series mostly up to 46.1 µM. The essentials:
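HEK 293 cells, seeded 20 h at 37 C, were pretreated with compound 1 h, then infected with ZIKV MR766 (MOI = 0.5) for 24 h. NS1 was read by TR-FRET with two anti-NS1 antibodies, normalized to uninfected and infected wells.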

Assay [3] is described as follows: qHTS for Inhibitors of the Functional Ribonucleoprotein Complex (vRNP) of Lassa (LASV) Arenavirus: LASV Primary Screen - GLuc reporter signal (AID 1347082; calls by dose curve; tested in HEK293 reporter line; also: nearly all actives have a fitted effect of over 60% in size). The settings on record: LASV minigenome vRNP, Gaussia luciferase reporter; series mostly up to 57.5 µM.

Take `CCN(C(C)=O)c1cccc(-c2ccnc3c(C#N)cnn23)c1`: the Potency entry in assay [1], in assay [2] and in assay [3] was “inactive” each time. Regarding `CN1CCN(C(=O)O[C@H]2c3nccnc3C(=O)N2c2ccc(Cl)cn2)CC1`, the Potency entry in assay [1], in assay [2] and in assay [3] was “inactive” each time. In the case of `O=C(O)c1ccc2[nH]cc(CCCCN3CC=C(c4ccccc4)CC3)c2c1`, the Potency entry in assay [1], in assay [2] and in assay [3] was “inactive” each time. Take `Cc1ccc2c(c1)C1CN(C)CCC1N2` (stereo unspecified): the Potency result in assay [1], in assay [2] and in assay [3] was “inactive” each time.

In the case of `NCCc1cc(O)c(O)cc1O`, the Potency entry in assay [1], in assay [2] and in assay [3] was “inactive” throughout. Regarding `O=C(NC(O)C(Cl)(Cl)Cl)NC(O)C(Cl)(Cl)Cl` (stereo unspecified), the Potency entry in assay [1], in assay [2] and in assay [3] was “inactive” each time. Regarding `COc1ccc(C(=O)c2c(C)n(CCN3CCOCC3)c3ccccc23)cc1`, the Potency result in assay [1] is “inactive and 5.8 µM (active)”. The Potency result in assay [2] and in assay [3] was “inactive” each time. On to `CC(=O)Nc1cc([As](=O)(O)O)ccc1O`, for which the Potency entry in assay [1], in assay [2] and in assay [3] was “inactive” each time. In the case of `NC(=Nc1ccccc1)Nc1ccccc1`, in assay [3], the Potency result was “inactive”. `O=P(O)(O)C(O)(Cc1cccnc1)P(=O)(O)O`: the Potency entry in assay [3] is “inactive”.

Consider `NCCCC(N)CC(=O)NCC1NC(=O)C(CO)NC(=O)C(N)CNC(=O)C(C2CCN=C(N)N2)NC(=O)C(=CNC(N)=O)NC1=O` (stereo not drawn) (H-[Dap]S[Dap](ξβ3hOrn)[ΔAla(3-NHCONH2)][X1]; lactam 1-C; configuration not given here), for which the activity change, negative = inhibition in assay [3] was 2.05% [at 0.757 µM] (inactive).

For the compound `NC(=O)C(c1ccccc1)(c1ccccc1)[C@@H]1CCN(CCc2ccc3c(c2)CCO3)C1`, the Potency result in assay [3] was “inactive”.

On to `CNC1(C)C2CCC(C2)C1(C)C` (stereo unspecified), for which the Potency result in assay [3] was “inactive”. Still for that read-out and setting: under `Cn1ccc2cc3c(cc21)CCN3C(=O)Nc1cccnc1` stands “inactive”; under `Cc1ccc(-c2cc(C(F)(F)F)nn2-c2ccc(S(N)(=O)=O)cc2)cc1`, “inactive”. On the same count and under the same terms, under `Cc1ccccc1N1C(=O)c2cc(S(N)(=O)=O)c(Cl)cc2NC1C` (stereo unspecified) stands “inactive”; under `Cc1[nH]cnc1CN1CCc2c(c3ccccc3n2C)C1=O`, “inactive”; under `COc1cc(NC(C)CCCN)c2ncccc2c1` (stereo unspecified), “inactive”. On the same count and under the same terms, under `CCN1CCN(C(=O)N[C@@H](C(=O)N[C@@H]2C(=O)N3C(C(=O)O)=C(CSc4nnnn4C)CS[C@H]23)c2ccc(O)cc2)C(=O)C1=O` stands “inactive”; under `COc1cc([C@@H]2c3cc4c(cc3[C@H](O)[C@H]3COC(=O)[C@H]23)OCO4)cc(OC)c1OC`, “inactive”; under `CCOc1ccccc1OCCN[C@H](C)Cc1ccc(OC)c(S(N)(=O)=O)c1`, “inactive”.

Regarding `O[C@@H](c1cc(C(F)(F)F)nc2c(C(F)(F)F)cccc12)[C@H]1CCCCN1`, the Potency result in assay [3] was “inactive”. On to `CC(C)(O)c1ccccc1CC[C@@H](SCC1(CC(=O)O)CC1)c1cccc(/C=C/c2ccc3ccc(Cl)cc3n2)c1`, for which, in assay [3], the Potency result is “inactive”.

With `CC1(C)S[C@@H]2[C@H](NC(=O)C(C(=O)O)c3ccccc3)C(=O)N2[C@H]1C(=O)O` (stereo partly specified), in assay [3], the Potency result is “inactive”. Still for that read-out and setting: under `C[C@H]1[C@H](NC(=O)/C(=N/OC(C)(C)C(=O)O)c2csc(N)n2)C(=O)N1S(=O)(=O)O` (stereo in doubt) stands “inactive”; under `OCCN1CCN(CCCN2c3ccccc3Sc3ccc(C(F)(F)F)cc32)CC1`, “inactive”; under `CCCN1C[C@H](CSC)C[C@@H]2c3cccc4[nH]cc(c34)C[C@H]21`, “inactive”. Turning to `COC(=O)C1=C(C)NC(C)=C(C(=O)OCCN(C)Cc2ccccc2)C1c1cccc([N+](=O)[O-])c1` (stereo unspecified), the Potency result in assay [3] was “inactive”. Same read-out and setting: to `CN1CCN(C(c2ccccc2)c2ccccc2)CC1` belongs “inactive”; to `CC(C)(C#N)c1cc(Cn2cncn2)cc(C(C)(C)C#N)c1`, “inactive”. Same read-out and setting: under `O=c1n(CCCN2CCN(c3cccc(Cl)c3)CC2)nc2ccccn12` stands “inactive”; under `COc1cc(C(C)=O)ccc1OCCCN1CCC(c2noc3cc(F)ccc23)CC1`, “inactive”; under `CCOC(=O)N1CCC(=C2c3ccc(Cl)cc3CCc3cccnc32)CC1`, “inactive”. On the same count and under the same terms, to `N[C@@H](C(=O)N[C@@H]1C(=O)N2C(C(=O)O)=C(Cl)CS[C@H]12)c1ccccc1` belongs “inactive”; to `COc1cc(Cc2cnc(N)nc2N)cc(OC)c1OC`, “inactive”; to `COc1cc2nc(N3CCN(C(=O)c4ccco4)CC3)nc(N)c2cc1OC`, “inactive”.

In the case of `Nc1nnc(-c2cccc(Cl)c2Cl)c(N)n1`, the Potency result in assay [3] was “inactive”. As for `CC(=O)SC[C@@H](C)C(=O)N1CCC[C@H]1C(=O)N[C@@H](Cc1ccccc1)C(=O)O`, in assay [3], the Potency result is “inactive”. Same read-out and setting: to `O=c1[nH]cnc2c1ncn2[C@H]1CC[C@@H](CO)O1` belongs “inactive”; to `NC(=O)c1cn(Cc2c(F)cccc2F)nn1`, “inactive”; to `COc1ccccc1OCC(O)CN1CCN(CC(=O)Nc2c(C)cccc2C)CC1` (stereo unspecified), “inactive”. For the compound `Cc1nc2n(c(=O)c1CCN1CCC(c3noc4cc(F)ccc34)CC1)CCC[C@H]2O`, the Potency entry in assay [3] was “inactive”. For the compound `CCCCC1=NC2(CCCC2)C(=O)N1Cc1ccc(-c2ccccc2-c2nn[nH]n2)cc1`, in assay [3], the Potency entry was “inactive”.

Take `C=C[C@H]1CN2CC[C@H]1C[C@@H]2[C@@H](O)c1ccnc2ccc(OC)cc12`: the Potency entry in assay [3] is “inactive”. As for `O=C(C1CCCCC1)N1CC(=O)N2CCc3ccccc3C2C1` (stereo unspecified), the Potency result in assay [3] is “inactive”.
